Data from PubChem BioAssay (Tox21).
Results filed as inconclusive are left out. Where a structure was tested more than once in an assay, its records may differ in their call. Activity calls are given as the source filed them. Unless noted, calls come from the whole dose curve; as a rule, active = well fitted curve in the direction sought with a large enough effect in the repeat runs; inconclusive = weak or mixed curves; inactive = no such curve, though single readings can be large; an effect the other way counts as inactive or inconclusive.

Legend:
[1] = qHTS assay to identify small molecule agonists of the androgen receptor (AR) signaling pathway in the presence of an antagonist - cell viability counter screen (AID 1259379);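 note: MDA-kb2 human breast cancer cells carrying an MMTV luciferase reporter; series mostly up to about 92 µM; nearly all actives have a fitted effect of over 25% in size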
Outline: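 Viability counter screen: CellTiter-Fluor fluorescence, measured in the same wells as the luciferase read-out. MDA-kb2 cells, 3,000/well, with nilutamide at 3.0uM final and compounds at 15 concentrations, 16 hr at 37C, 0% CO2.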

[2] = qHTS assay to identify small molecule agonists of the estrogen receptor beta (ER-beta) signaling pathway - cell viability counter screen (AID 1259380); note: nearly all actives have a fitted effect of over 30% in size
Outline: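 Luminescence read-out (CellTiter-Glo, 30 min, room temp) taken in the same wells as the beta-lactamase reporter assay; ER-beta-UAS-bla HEK293T cells exposed to DMSO-dissolved compounds for 16 hr at 37C in 2% charcoal-stripped FBS medium.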

[3] = target: Androgen receptor (Homo sapiens) (UniProt P10275); test: qHTS assay to identify small molecule agonists of the androgen receptor (AR) signaling pathway in the presence of an antagonist (AID 1259381; calls by dose curve; note: nearly all actives have a fitted effect of over 15% in size)
Androgen receptor (Homo sapiens), sequence (P10275 whole entry, looked up): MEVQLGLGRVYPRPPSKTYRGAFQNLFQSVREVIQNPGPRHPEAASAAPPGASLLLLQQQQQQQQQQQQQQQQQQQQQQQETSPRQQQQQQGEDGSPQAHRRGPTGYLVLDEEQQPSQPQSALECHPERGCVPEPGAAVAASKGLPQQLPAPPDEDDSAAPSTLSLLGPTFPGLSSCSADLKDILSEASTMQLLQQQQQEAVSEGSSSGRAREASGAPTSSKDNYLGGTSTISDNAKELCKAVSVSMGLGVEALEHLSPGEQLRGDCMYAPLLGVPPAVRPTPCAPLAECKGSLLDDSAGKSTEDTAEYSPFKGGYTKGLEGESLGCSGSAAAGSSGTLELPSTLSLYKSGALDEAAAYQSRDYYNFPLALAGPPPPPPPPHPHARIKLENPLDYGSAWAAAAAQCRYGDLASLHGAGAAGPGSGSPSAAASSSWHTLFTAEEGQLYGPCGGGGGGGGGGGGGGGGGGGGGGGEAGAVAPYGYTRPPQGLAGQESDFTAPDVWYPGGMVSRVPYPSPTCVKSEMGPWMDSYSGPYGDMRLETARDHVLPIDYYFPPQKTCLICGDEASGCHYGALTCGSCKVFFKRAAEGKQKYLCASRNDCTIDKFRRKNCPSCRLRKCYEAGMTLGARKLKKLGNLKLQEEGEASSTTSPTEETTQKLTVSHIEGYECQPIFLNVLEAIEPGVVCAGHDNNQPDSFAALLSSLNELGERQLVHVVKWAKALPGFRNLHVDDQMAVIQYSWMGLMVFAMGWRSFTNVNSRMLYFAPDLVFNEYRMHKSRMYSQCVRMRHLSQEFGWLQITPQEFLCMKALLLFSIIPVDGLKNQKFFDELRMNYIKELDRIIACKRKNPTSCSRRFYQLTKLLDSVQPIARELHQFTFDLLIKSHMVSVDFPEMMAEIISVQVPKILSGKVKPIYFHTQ
Outline: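 Luciferase read-out (ONE-Glo, 30min room temperature) in MDA-kb2 MMTV-reporter cells; agonist mode run in presence of AR antagonist nilutamide, 3.0uM final. Compounds tested as 15-point series, 16hr exposure at 37C, 0% CO2.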

[4] = qHTS assay to identify small molecule antagonists of the estrogen receptor beta (ER-beta) signaling pathway - cell viability counter screen (AID 1259382);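 note: HEK293T cells carrying ER-beta-UAS-bla reporter stimulated with estradiol; series mostly up to about 92 µM; nearly all actives have a fitted effect of over 55% in size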
Outline: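 Luminescent ATP read-out (CellTiter-Glo, 30 min, RT) taken in the same wells as the bla reporter assay. HEK293T ER-beta-UAS-bla cells in 2% charcoal-stripped FBS were exposed to compounds with 1nM E2 for 16 hr at 37C.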

[5] = qHTS assay to identify small molecule agonists or antagonists of the thyroid stimulating hormone receptor (TSHR) signaling pathway - wild type cell line counter screen (AID 1259384; calls by dose curve)
Outline: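 Wild-type Hek293 cells, 800/well, 18 h at 37C, then compound with Ro20-1724 for 30 min RT. cAMP by HTRF (cAMP-d2/anti-cAMP cryptate), 1 h RT, fluorescence read. 15 concentrations, triplicates.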

[6] = target: Thyrotropin receptor (Homo sapiens) (UniProt P16473); test: qHTS assay to identify small molecule antagonists of the thyroid stimulating hormone receptor (TSHR) signaling pathway (AID 1259385; calls by dose curve; note: nearly all actives have a fitted effect of over 20% in size)
Thyrotropin receptor (Homo sapiens), sequence (P16473 whole entry, looked up): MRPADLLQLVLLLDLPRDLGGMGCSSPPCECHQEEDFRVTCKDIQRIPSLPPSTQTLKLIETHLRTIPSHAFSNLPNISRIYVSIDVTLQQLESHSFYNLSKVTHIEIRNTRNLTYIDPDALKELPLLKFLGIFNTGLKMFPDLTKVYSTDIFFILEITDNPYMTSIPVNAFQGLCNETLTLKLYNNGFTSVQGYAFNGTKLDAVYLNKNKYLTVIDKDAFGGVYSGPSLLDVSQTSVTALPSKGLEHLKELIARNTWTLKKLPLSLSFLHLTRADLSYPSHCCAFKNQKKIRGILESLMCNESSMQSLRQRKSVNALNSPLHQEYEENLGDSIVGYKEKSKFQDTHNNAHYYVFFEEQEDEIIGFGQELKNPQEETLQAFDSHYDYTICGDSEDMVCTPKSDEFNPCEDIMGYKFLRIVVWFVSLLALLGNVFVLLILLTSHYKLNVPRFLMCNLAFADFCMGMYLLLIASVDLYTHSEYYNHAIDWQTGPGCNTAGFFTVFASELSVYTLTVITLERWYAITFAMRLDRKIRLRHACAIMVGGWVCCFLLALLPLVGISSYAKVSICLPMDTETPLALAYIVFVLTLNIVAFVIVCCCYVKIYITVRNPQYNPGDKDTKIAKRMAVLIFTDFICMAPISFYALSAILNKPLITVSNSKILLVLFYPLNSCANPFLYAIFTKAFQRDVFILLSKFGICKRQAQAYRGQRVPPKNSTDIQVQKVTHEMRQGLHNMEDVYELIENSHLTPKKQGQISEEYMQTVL
Outline: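 TSHR-HEK293 cells (800/well) plated 18 h, then compounds with Ro20-1724 and TSH at 1.5 ng/mL final, 30 min at room temperature. cAMP quantified by HTRF (cAMP-d2/anti-cAMP-cryptate, 1 h); 15 concentrations in triplicate.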

[7] = qHTS assay to identify small molecule agonists of the estrogen receptor alpha (ER-alpha) signaling pathway in the presence of an antagonist - cell viability counter screen (AID 1259386);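 note: series mostly up to about 92 µM; cells exposed to compounds for 22 h at 37 °C before the viability read; nearly all actives have a fitted effect of over 30% in size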
Outline: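 Read-out: CellTiter-Fluor fluorescence after 1hr reagent incubation, measured in the same wells as the luciferase readout. VM7Luc4E2 cells were exposed to 15 compound concentrations with 10.0nM ICI-182,780 for 22hr at 37C.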

[8] = target: Progesterone receptor (Homo sapiens) (UniProt P06401); test: qHTS assay to identify small molecule agonists of the progesterone receptor (PR) signaling pathway (AID 1346784; calls by dose curve; note: nearly all actives have a fitted effect of over 30% in size)
Progesterone receptor (Homo sapiens), sequence (P06401 whole entry, looked up): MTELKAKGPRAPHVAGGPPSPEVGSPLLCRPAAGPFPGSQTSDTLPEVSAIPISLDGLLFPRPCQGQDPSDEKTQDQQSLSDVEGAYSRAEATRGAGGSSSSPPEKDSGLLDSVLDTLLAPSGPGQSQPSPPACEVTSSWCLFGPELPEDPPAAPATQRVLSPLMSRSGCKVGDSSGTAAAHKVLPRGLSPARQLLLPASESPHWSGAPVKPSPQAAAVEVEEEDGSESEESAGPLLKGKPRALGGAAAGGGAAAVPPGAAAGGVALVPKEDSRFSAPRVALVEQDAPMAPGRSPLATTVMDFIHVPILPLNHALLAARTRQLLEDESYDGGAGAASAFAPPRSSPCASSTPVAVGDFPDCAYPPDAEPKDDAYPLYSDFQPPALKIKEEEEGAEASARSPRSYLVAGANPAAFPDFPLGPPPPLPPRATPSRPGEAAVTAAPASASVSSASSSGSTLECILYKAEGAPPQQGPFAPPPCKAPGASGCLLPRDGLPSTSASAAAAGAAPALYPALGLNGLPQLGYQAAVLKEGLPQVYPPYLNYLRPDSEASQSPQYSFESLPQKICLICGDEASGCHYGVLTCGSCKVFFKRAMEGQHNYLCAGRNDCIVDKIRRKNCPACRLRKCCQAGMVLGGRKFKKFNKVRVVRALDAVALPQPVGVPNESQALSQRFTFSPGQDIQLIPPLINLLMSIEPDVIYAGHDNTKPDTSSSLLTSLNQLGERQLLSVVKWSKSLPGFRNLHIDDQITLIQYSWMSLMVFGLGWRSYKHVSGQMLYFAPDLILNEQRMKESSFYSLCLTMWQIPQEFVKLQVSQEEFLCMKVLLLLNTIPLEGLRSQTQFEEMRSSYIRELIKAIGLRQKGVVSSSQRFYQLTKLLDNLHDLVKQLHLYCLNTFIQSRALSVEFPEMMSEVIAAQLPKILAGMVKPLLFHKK
Outline: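 Beta-lactamase reporter read-out: after 16 hr compound treatment at 37C and a further 2 hr at room temperature with LiveBLAzer B/G FRET substrate, fluorescence was measured in PR-UAS-bla HEK 293T cells grown in 2% charcoal-stripped serum.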

[9] = target: Progesterone receptor (Homo sapiens) (UniProt P06401); test: qHTS assay to identify small molecule antagonists of the progesterone receptor (PR) signaling pathway (AID 1346795; active = well fitted inhibition curve with a large enough effect in the signal ratio in the repeat runs, not every such curve was filed as active; the % refers to the signal ratio; note: potency is the fitted concentration of half-maximal effect)
Outline: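 Read-out is fluorescence from the LiveBLAzer B/G FRET substrate, cleaved by a UAS-controlled beta-lactamase in PR-UAS-bla HEK293T cells after 16 hr exposure to compound plus 1 nM promegestone (final), followed by 2 hr at room temperature.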

[10] = qHTS assay to identify small molecule antagonists of the progesterone receptor (PR) signaling pathway - cell viability counter screen (AID 1346798);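 note: HEK293T PR-UAS-bla cells stimulated with the agonist R5020; series mostly up to about 92 µM; nearly all actives have a fitted effect of over 50% in size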
Outline: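 HEK293T PR-UAS-bla, 2% charcoal-stripped FBS; 4 hr pre-plate; cpd + R5020, 16 h 37C; LiveBLAzer read first; then CellTiter-Glo 30 min RT, luminescence.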

[11] = qHTS assay to identify small molecule agonists of the progesterone receptor (PR) signaling pathway - cell viability counter screen (AID 1346799; calls by dose curve; note: nearly all actives have a fitted effect of over 45% in size; note: potency is the fitted concentration of half-maximal effect)
Outline: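 Luminescence from CellTiter-Glo, added after the beta-lactamase FRET read in the same wells, gave cytotoxicity in PR-UAS-bla HEK293T cells treated with compounds for 16 hr at 37C.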

[12] = qHTS assay to identify small molecule antagonists of the TGF-beta/Smad signaling pathway - cell viability counter screen (AID 1346824); note: nearly all actives have a fitted effect of over 50% in size
Outline: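 SBE-bla HEK 293T cells, incubated overnight, then compound plus 0.25 ng/mL TGF-beta1 (stock added) for 5 hr at 37 C. Viability was read in the same wells by CellTiter-Glo luminescence after 30 min at room temperature.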

[13] = qHTS assay to identify small molecule agonists of the TGF-beta/Smad signaling pathway - cell viability counter screen (AID 1346829); note: top concentration of the series differs between compounds; nearly all actives have a fitted effect of over 45% in size
Outline: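 HEK 293T SBE-bla line, 5 hr compound exposure at 37 C, multiplexed CellTiter-Glo viability read by luminescence.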

[14] = qHTS assay to identify small molecule agonists of the TGF-beta/Smad signaling pathway (AID 1346859; active = well fitted activation curve with a large enough effect in the signal ratio in the repeat runs, not every such curve was filed as active; the % refers to the signal ratio; note: series mostly up to about 77 µM)
Outline: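 SBE-bla HEK 293T, 4,000 cells/well, plated o/n; cpd in DMSO, 5 hr, 37 C/5% CO2; B/G FRET substrate 2 hr RT; ex 405, em 460/530 nm.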

[15] = Human pregnane X receptor (PXR) small molecule agonists, qHTS cell viability counter screen (AID 1346977); note: nearly all actives have a fitted effect of over 50% in size
Outline: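 PXR-Luc HepG2, 2,000 cells/well, 5% charcoal-stripped FBS; 5hr settle; cpd 24hr, 37C/5% CO2; CellTiter-Fluor at 23hr, read 1hr later (fluorescence).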

[16] = Caspase-3/7 induction in HepG2 cells by small molecules, qHTS assay (AID 1346978); note: nearly all actives have a fitted effect of over 15% in size
Outline: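 Wild-type HepG2 cells, 2,000/well, settled 5 hr at 37 C and 5% CO2, then compound-treated for 17 hr; caspase-3/7 activity read by luminescent Caspase-Glo 3/7 after 30 min at room temperature.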

[17] = Caspase-3/7 induction in CHO-K1 cells by small molecules, qHTS cell viability counter screen (AID 1346979); note: nearly all actives have a fitted effect of over 35% in size
Outline: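 Cells (CHO-K1, wild type) are plated at 1,500 per well and incubated 5hr. Test compounds in DMSO are then pinned in, followed by 16hr at 37C and 5% CO2. Viability is read by CellTiter-Fluor fluorescence after 1hr.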

[18] = target: Estrogen receptor (Homo sapiens) (UniProt P03372); test: qHTS assay to identify small molecule agonists of the estrogen receptor alpha (ER-alpha) signaling pathway in the presence of an antagonist (AID 1259383; calls by dose curve; note: top concentration of the series differs between compounds; nearly all actives have a fitted effect of over 15% in size)
Estrogen receptor (Homo sapiens), sequence (P03372 whole entry, looked up): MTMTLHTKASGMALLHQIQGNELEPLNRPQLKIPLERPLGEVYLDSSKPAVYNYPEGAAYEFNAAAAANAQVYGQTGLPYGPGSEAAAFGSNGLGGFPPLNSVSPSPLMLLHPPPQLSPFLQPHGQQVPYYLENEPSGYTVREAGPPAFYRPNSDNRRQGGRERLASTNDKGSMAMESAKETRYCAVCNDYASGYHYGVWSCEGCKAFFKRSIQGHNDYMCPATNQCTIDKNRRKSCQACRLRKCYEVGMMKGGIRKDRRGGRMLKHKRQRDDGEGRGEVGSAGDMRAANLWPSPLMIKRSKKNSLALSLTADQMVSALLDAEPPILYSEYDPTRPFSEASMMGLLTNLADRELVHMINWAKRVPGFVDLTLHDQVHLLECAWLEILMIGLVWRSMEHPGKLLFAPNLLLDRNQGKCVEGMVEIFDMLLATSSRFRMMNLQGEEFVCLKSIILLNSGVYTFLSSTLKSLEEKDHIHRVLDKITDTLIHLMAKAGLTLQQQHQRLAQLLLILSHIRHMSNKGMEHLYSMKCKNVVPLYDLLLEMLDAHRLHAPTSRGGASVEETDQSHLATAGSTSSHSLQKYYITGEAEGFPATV
Outline: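 Luciferase luminescence (ONE-Glo, 30min at room temperature) measured in VM7Luc4E2 cells after 22hr compound exposure at 15 concentrations, with 10.0nM ICI-182,780 final present; cells express endogenous ER-alpha and carry four EREs upstream of luciferase.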

[19] = target: Thyrotropin-releasing hormone receptor (Homo sapiens) (UniProt P34981); test: qHTS assay to identify small molecule agonists of the thyrotropin-releasing hormone receptor (TRHR) signaling pathway (AID 1346891; calls by dose curve; note: series mostly up to about 58 µM)
Thyrotropin-releasing hormone receptor (Homo sapiens), sequence (P34981 whole entry, looked up): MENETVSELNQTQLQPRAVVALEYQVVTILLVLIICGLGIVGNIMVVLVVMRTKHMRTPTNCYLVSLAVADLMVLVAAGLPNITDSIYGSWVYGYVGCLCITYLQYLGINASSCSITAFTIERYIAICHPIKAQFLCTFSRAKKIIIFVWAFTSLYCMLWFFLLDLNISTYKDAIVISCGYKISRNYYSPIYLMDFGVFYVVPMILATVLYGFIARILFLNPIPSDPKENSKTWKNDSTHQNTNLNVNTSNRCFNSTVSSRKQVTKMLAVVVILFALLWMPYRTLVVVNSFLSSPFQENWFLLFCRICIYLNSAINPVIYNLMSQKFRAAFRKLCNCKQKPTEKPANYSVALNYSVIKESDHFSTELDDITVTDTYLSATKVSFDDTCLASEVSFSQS
Outline: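 Intracellular calcium rise, read as fluorescence every second for 3 min, served as the agonist signal in dye-loaded HEK293 cells expressing TRHR; each compound ran at 15 concentrations in triplicate.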

[20] = target: Thyrotropin-releasing hormone receptor (Homo sapiens) (UniProt P34981); test: qHTS assay to identify small molecule antagonists of the thyrotropin-releasing hormone receptor (TRHR) signaling pathway (AID 1346877; active = well fitted inhibition curve with a large enough effect in the repeat runs, not every such curve was filed as active; note: series mostly up to about 51 µM)
Outline: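 HEK293/TRHR cells, 18 h, 37 °C; Ca2+ dye 2 h; cpd 5 min RT; TRH 1 nM final; fluorescence read 3 min, 1 s intervals; 15 concs, triplicate.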

Measured: Potency

O=c1ccc(=O)[nH][nH]1
not listed: [18] | [19] | [20]
inactive: all other assays above

O=C(NC(=O)c1c(F)cccc1F)Nc1cc(Cl)c(OC(F)(F)C(F)C(F)(F)F)cc1Cl (centres undefined)
not listed: [9] | [11] | [20]
inactive: all other assays above

C=C(C)CCl
not listed: [5] | [6] | [9] | [19] | [20]
inactive: all other assays above

Cc1ccc(N)cc1Cl
not listed: [3] | [20]
inactive: all other assays above

c1cc2c3c(cccc3c1)CC2
not listed: [9]
inactive: all other assays above

[O-][Cl+2]([O-])O
not listed: [3] | [20]
inactive: all other assays above

CNC(=O)Oc1ccccc1OC(C)C
not listed: [3]
inactive: all other assays above

Nc1ccc(Br)cc1
27.3 µM (active) and inactive: [11]
active: [9] 61 µM
not listed: [3]
inactive: all other assays above

Cc1cccc([N+](=O)[O-])c1
not listed: [3] | [20]
inactive: all other assays above

O=c1[nH]c2ccccc2c(=O)o1
not listed: [3] | [20]
inactive: all other assays above

CCN(CC)c1ccccc1
not listed: [5] | [6] | [9]
inactive: all other assays above

[N-]=[N+]=[N-]
not listed: [20]
inactive: all other assays above

C1CC2OC2CC1C1CO1 (centres undefined)
not listed: [3] | [19] | [20]
inactive: all other assays above

BrCCBr
not listed: [3]
inactive: all other assays above

CCNc1nc(NC(C)C)nc(SC)n1
not listed: [18] | [20]
inactive: all other assays above

CCC[CH2][Sn]([Cl])([Cl])[Cl]
not listed: [3] | [20]
inactive: all other assays above

ClCCBr
not listed: [3]
inactive: all other assays above

CC1C=[C-]C=C1.[C-]#[O+].[C-]#[O+].[C-]#[O+].[Mn]
not listed: [3] | [19] | [20]
inactive: all other assays above

CN=C=S
not listed: [3] | [20]
inactive: all other assays above

Cc1ccc([N+](=O)[O-])cc1C
not listed: [3]
inactive: all other assays above

CC(C)C1(C)N=C(c2nc3ccccc3cc2C(=O)O)NC1=O (centres undefined)
not listed: [3] | [20]
inactive: all other assays above

CCCN(CCC)c1c([N+](=O)[O-])cc(C(F)(F)F)cc1[N+](=O)[O-]
not listed: [9] | [20]
inactive: all other assays above

CC(C)(C)OOC(C)(C)C
not listed: [3]
inactive: all other assays above

ClCc1cccnc1
not listed: [3]
inactive: all other assays above

CC(=O)C=C(C)C
not listed: [3] | [20]
inactive: all other assays above

CC(C#N)CCC#N (centres undefined)
not listed: [3]
inactive: all other assays above

CN(C)CCO
not listed: [3] | [20]
inactive: all other assays above

CCCCN(CC)C(=O)SCCC
not listed: [9]
inactive: all other assays above

CC(Oc1ccc(Cl)cc1Cl)C(=O)O (centres undefined)
not listed: [3] | [20]
inactive: all other assays above

Cc1[nH]c(=O)n(C(C)(C)C)c(=O)c1Cl
not listed: [19] | [20]
inactive: all other assays above

COP(N)(=O)SC (centres undefined)
not listed: [3] | [20]
inactive: all other assays above

c1ccc(-c2ccccc2)cc1
not listed: [9] | [20]
inactive: all other assays above
